Compound activity from PubChem.
Pf growth 96h – P. falciparum growth inhibition at 96 hours. P. falciparum luciferase reporter growth, 96 h. Potency, µM (series often up to 28.7 µM), for the others: at the highest dose activity change, negative = inhibition, most hits filed as inhibitors. hit rate 6.9% among 320,000; further: potency means the concentration at half of the fitted maximal effect
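96 h incubation, 37 C, 5% CO2, of luciferase-reporter P. falciparum-infected RBCs (2% hematocrit, 0.05% parasitemia final) with test compounds; endpoint luminescence.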
Marburg entry inh – blocks Marburg virus binding to or entry into cells | Marburg virus pseudotyped entry inhibition, cell reporter | Potency, µM (series often up to 37.8 µM), inactives show at the top dose activity change, negative = inhibition, usual class: inhibitors | hit rate 1.8% among 300,000; calls by dose curve; tested in HEK293 cells; further: potency means the concentration at half of the fitted maximal effect
LASV entry inh – Lassa virus entry inhibition; Lassa virus pseudotype entry inhibition, cell reporter; Potency, µM (series often up to 37.9 µM), for inactives: at the top dose activity change, negative = inhibition, hits mostly inhibitors; hit rate 1.2% among 300,000; AID 540256; calls by dose curve; tested in HEK293 cells; further: potency means the concentration at half of the fitted maximal effect; nearly all actives have a fitted effect of over 50% in size
HCV inh – inhibitors of hepatitis C virus infection. Huh7.5.1 HCVcc-Cre infection, luciferase reporter, 44 h. Potency, µM (titrated, usually from 41.8 µM), for the others: top-dose activity change, negative = inhibition, usual class: inhibitors. hit rate 3.4% among 340,000. AID 651820; further: potency means the concentration at half of the fitted maximal effect
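Antiviral activity was scored by luciferase reporter output from cells infected with HCVcc-Cre (~0.5 moi) in presence of compound, 44 h infection period, cells seeded 1,000/well 4 h prior.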
HCMV antiviral – blocks human cytomegalovirus replication. HFF cells, HCMV-luciferase reporter, 72 h; hits give low values. activity change, negative = inhibition, % at 57.5 µM. hit rate 4.5% among 410,000; in the data active means activity change below about -60%; inconclusive means no clear call, values can overlap the other calls; inactive means above about -39%
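Luciferase read-out from HCMV-luciferase-infected HFFs (MOI 1 PFU/cell) 72 h post infection at 37C; compounds added after 16 h cell attachment; activity normalized between buffer-only basal and Salinomycin (10uM) inhibitor controls.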
Pf growth 48h – P. falciparum growth inhibition at 48 hours (one generation). Potency, µM (top dose mostly 28.7 µM), for the others: at the highest dose activity change, negative = inhibition, usual class: inhibitors. hit rate 5.9% among 310,000. P. falciparum luciferase growth in erythrocytes, 48 h; further: potency means the concentration at half of the fitted maximal effect
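A one-generation exposure of luciferase-tagged malaria parasites in RPMI 1640/Albumax erythrocyte culture, 37 C and 5% CO2. Inhibition is inferred from decreased luminescence after adding detection reagent.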
* = called active by the depositor; ? = inconclusive; . = not tested or not shown; [ ] = another dose, or the depositor's remark. Shown are actives, neighbours in structure and some others; about 14% of the full set was active somewhere. Unless noted, the call rests on the fitted dose curve; in most records, active means well fitted inhibition curve with a large enough effect; inconclusive means small, poorly fitted or top-dose-only effect, or another doubt; inactive means no such curve, though single readings can be large or run the other way. On the % scale 0 is the no-effect control and ±100 the full control effect.

SMILES	Pf growth 96h	Marburg entry inh	LASV entry inh	HCV inh	HCMV antiviral	Pf growth 48h
Cc1cc(C)c(C)c(OCCOCCN2CCN(C)CC2)c1	?	?	-27.2%	3.98µM*	-1.0	23.1%
Cc1ccc(-n2ncc3c(NCCc4ccccc4)ncnc32)cc1	.	.	-1.3%[46.1 µM]	.	69.9	.
O=S(=O)(NCCS(=O)(=O)N1CCN(c2cccc(Cl)c2)CC1)c1ccc(F)cc1	.	.	-22.2%[46.1 µM]	.	-38.7	.
O=C(Nc1ccc(N2CCN(C(=O)c3ccco3)CC2)cc1)c1ccc([N+](=O)[O-])cc1Cl	?	.	.	?	-2.9	11.7µM*
O=C(O)c1ccc(/C=C2\SC(=S)N(Nc3ccccc3)C2=O)cc1	?	?	-12.1%	-20.4%	-35.4	-24.3%
Cc1ccc(SC(C)C(=O)NC2CC2)cc1 (stereo not drawn)	10.4µM*	.	.	-4.3%	61.8	10.4µM*
O=C1OCC2=C1C(c1cccc(Cl)c1)CC(=O)N2c1ccc(C(F)(F)F)cc1 (stereo not drawn)	.	-21.3%[46.1 µM]	-6.5%[46.1 µM]	.	7.8	.
COc1ccc(OC)c(/C=N/NC(=O)CSc2cc(C)nc3c(OC)cccc23)c1	8.28µM*	-8.3%[46.1 µM]	-4.5%	8.5%	-30.6	-9.9%
CCCN(Cc1nnc(-c2ccccc2Cl)o1)C(=O)c1oc2ccccc2c1C	9.28µM*	?	?	?	-11.1	9.28µM*
Nc1cc(S(=O)(=O)Nc2ccccc2Cl)ccc1N1CCOCC1	-12.8%	.	.	?	-30.1	?
CC1(C2CCC3C4CCC5CC6(CCC5(C)C4C(=O)CC32C)OCCO6)OCCO1 (stereo not drawn)	.	?	-21.1%[46.1 µM]	-0.6%	-99.1*	.
CCN(CC)CCCN(C(=O)c1ccccc1F)c1nc(-c2ccc(OC)cc2)cs1	-29.9%	?	?	?	29.2	4.15µM*
CCN(CC)S(=O)(=O)c1ccc(N2CCOCC2)c(NC(=O)CCOc2ccccc2)c1	?	.	.	-24.4%	10.8	9.28µM*
C/C(=N\Nc1nc2ccccc2[nH]1)c1ccc(Cl)s1	?	?	?	?	42.0	0.928µM*
COCCCn1c(SCC(=O)Nc2ccc(OC)cc2)nc2c(sc3ccccc32)c1=O	.	.	-26.8%[46.1 µM]	.	?	.
CCCCN(C)C(=O)C1CCC(CNS(=O)(=O)c2ccc3c(c2)CC(C)N3C(C)=O)CC1 (stereo not drawn)	?	-28.1%[46.1 µM]	?	?	-31.5	?
COc1ccc(CN2C3CCCC2CC(NC(=O)Nc2cccc(C)c2)C3)cc1 (stereo not drawn)	42.2%	4.61µM*	?	?	9.2	7.38µM*
CCNC(=S)N=Nc1c(O)[nH]c2ccc(C(C)C)cc12	?	-23.3%	3.55µM*	?	-65.8*	?
Cc1cccn2c(CNCC3OCCc4ccccc43)c(C(=O)N3CCCCC3)nc12 (stereo not drawn)	?	10µM*	-38.3%	8.8%	?	?
CCOc1ccc(CCNC(=O)c2cccc(S(=O)(=O)N3CCCCC3)c2)cc1OCC	?	?	-23.9%	?	-6.7	14.7µM*
COC(=O)C1=C(c2ccccc2)c2ccccc2S(=O)(=O)N1CC(=O)Nc1ccc(F)c(F)c1	.	?	11.2µM*	.	-30.4	.
COc1cc(CC(NC(C)=O)C(=O)NC2CCN(S(=O)(=O)c3ccc(NC(C)=O)cc3)CC2)cc(OC)c1 (stereo not drawn)	21.1%	11.0%[46.1 µM]	.	6.6%	-71.8*	-12.3%
COc1ccc(S(=O)(=O)N2CCOCC2)cc1NC(=O)Cc1ccc(F)cc1	.	.	.	.	7.5	.
CC(=O)Nc1nonc1-c1nnc(SCC(=O)Nc2c(C)cccc2C)n1-c1ccccc1	.	?	-3.1%[46.1 µM]	.	6.6	.
CCOC(=O)Cn1cc(C#N)c2cccc(CC)c21	0.738µM*	?	-4.4%[46.1 µM]	-19.2%	-35.5	?
SMILES	Pf growth 96h	Marburg entry inh	LASV entry inh	HCV inh	HCMV antiviral	Pf growth 48h
N#C/C(=C\c1cn(-c2ccccc2)nc1-c1cccnc1)c1nnc2n1CCCCC2	8.28µM*	-23.2%	18.7%	-4.8%	?	.
O=C(NC1=C(NC2CCS(=O)(=O)C2)C(=O)c2ccccc2C1=O)c1ccccc1 (stereo not drawn)	?	.	.	?	-99.5*	1.65µM*
CCOc1ccc2nc(N3C(=O)/C(=C/c4ccccc4)NC3=S)sc2c1	4.65µM*	?	12.6µM*	?	66.6	21.0%
CC1(C)CC2CC(C)(CN2c2ncnc3ccccc23)C1 (stereo not drawn)	?	?	-29.8%	11.2µM*	-63.2*	?
Brc1ccc(CSc2nccn2-c2ccccc2)cc1	?	?	-23.2%	-3.1%	-73.1*	-0.2%
Cc1cccc(-c2nc(SCC(=O)N3CCc4ccccc43)c3c(=O)n(C)c(=O)n(C)c3n2)c1	.	.	5.0%[46.1 µM]	.	22.9	.
COc1ccc(OC)c(-c2csc(NC(=O)Cc3ccccc3)n2)c1	?	?	?	?	22.9	?
CC(C)(C)NC(=O)C1c2ccccc2OCC(=O)N1CC(F)(F)F (stereo not drawn)	.	.	.	.	-4.4	.
O=C(Cn1c(=O)n(Cc2ccc3c(c2)OCO3)c(=O)c2oc3ccccc3c21)Nc1ccccc1F	.	.	4.7%[46.1 µM]	.	-19.0	.
O=C(Nc1nc(-c2ccccc2)nc2ccccc12)c1ccc(F)cc1	64.0%	?	?	7.3%	?	4.4%
CCc1ccccc1NC(=O)c1ccc2c(c1)N(Cc1cc(C)ccc1C)C(=O)c1ccccc1S2(=O)=O	.	?	0.5%[46.1 µM]	.	11.9	.
Cc1ccc(C)c(C(=O)CSc2nc3ccccc3c(=O)[nH]2)c1	-8.0%	-23.2%[46.1 µM]	-12.7%	14.8%	-66.2*	0.8%
COc1ccc2c(c1OC)C(=O)N1N=C(c3ccc(Br)cc3)CC21 (stereo not drawn)	-98.5%	-0.4%	6.5%	-21.6%	.	?
CC(=O)c1c(C(C)=O)c(C)n(-c2nc(-c3ccc(Br)cc3)c(C)s2)c1C	?	?	16.4µM*	?	?	.
CC12C=CC(=O)C=C1CCC1C3CCC(O)(C(=O)CO)C3(C)CC(O)C12F (stereo not drawn)	.	22.0%	20.6%	32.4%	42.1	.
Cc1ccc(SC(C)C(=O)NCCC2=CCCCC2)cc1 (stereo not drawn)	11.7µM*	11.0%	-0.4%	-4.8%	6.9	0.5%
COc1ccc(N(CC(=O)NCCSc2ccccn2)S(=O)(=O)c2ccccc2)cc1OC	-23.3%	-2.6%[46.1 µM]	.	7.4%	123.6	-23.5%
O=C(O)c1ccc(Cn2cnc3scc(-c4ccccc4)c3c2=O)cc1	34.3%	-16.6%[46.1 µM]	2.6%[46.1 µM]	10.0%	?	1.0%
Cc1ccc(CN2CCN(Cc3ccccc3F)CC2)cc1	55.9%[5.75 µM]	?	-7.7%	-16.4%	-3.3	-10.2%[1.15 µM]
COc1ccc(-n2ccnc2SCC(=O)NO)cc1	?	.	.	7.0%	0.0	1.31µM*
CC(C)Cn1c(N)c(C(=O)COC(=O)/C=C/c2cccs2)c(=O)n(C)c1=O	?	?	?	3.98µM*	-73.1*	?
O=C(Nc1cccc(C(F)(F)F)c1)c1ccc(F)c(S(=O)(=O)N2CCc3ccccc3C2)c1	.	.	0.6%[46.1 µM]	.	30.9	.
N#Cc1cc2c(nc1SCC(=O)Nc1cccc(C(F)(F)F)c1)C1CCN2CC1	.	-9.0%[46.1 µM]	-36.3%[46.1 µM]	.	?	.
